# Compounds with a hit are over-represented: about 2.9% of the library has one in this group of screens.
# PfGluPho inh – PfG6PD (Plasmodium falciparum) enzyme inhibition; hit rate 0.78% among 350,000; inhibition, % at 20 µM; AID 504690; PfGluPho enzyme, NADPH resazurin-diaphorase fluorescence;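 active means inhibition reaching at least a set limit at 20 µM in the primary screen, cut at about 59% in these data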;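 further: 0% = DMSO wells with substrate and 100% = DMSO wells lacking glucose-6-phosphate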
# TAG inh – inhibitors of triacylglycerol accumulation. hit rate 0.66% among 230,000. AID 651582. inhibition, % at 12.5 µM. H9c2 cells, Nile Red lipid (TAG) fluorescence; cells loaded with 200 µM oleic acid;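 active means pattern-corrected inhibition of lipid staining of at least 50% with the nuclear-stain viability signal not falling by more than 50%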;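 further: 0% = DMSO wells and 100% = triacsin C control wells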
# NadD inh – blocks S. aureus nicotinate mononucleotide adenylyltransferase. inhibition, % at 20 µM. purified NadD enzyme, colorimetric absorbance read-out. hit rate 0.78% among 360,000; in the data active means inhibition above about 26%
# Cardio protect – modulators protecting cardiomyocytes from myocardial damage | protection from H2O2 cell death, % at 20 µM | AID 588492 | H9c2 cardiomyocytes, H2O2 injury protection, ATPLite, 2 h | hit rate 0.63% among 360,000;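 active means compounds giving at least 50% protection of heart cells from peroxide-induced death in the single-dose screen, raw or plate-pattern-corrected value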;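 further: 0% = DMSO wells with peroxide and 100% = DMSO wells without peroxide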
# APOBEC3A inh – inhibitors of human APOBEC3A DNA deaminase. recombinant A3A, FAM/TAMRA ssDNA deamination fluorescence. hit rate 0.41% among 330,000. P31941. inhibition, % at 20 µM;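 active means at least 40% inhibition at 20 µM here, with at most 30% in a related deaminase screen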;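 further: plate controls were A3A with DMSO for no effect and wells lacking A3A enzyme for full effect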
# Target sequence (P31941 whole entry, looked up): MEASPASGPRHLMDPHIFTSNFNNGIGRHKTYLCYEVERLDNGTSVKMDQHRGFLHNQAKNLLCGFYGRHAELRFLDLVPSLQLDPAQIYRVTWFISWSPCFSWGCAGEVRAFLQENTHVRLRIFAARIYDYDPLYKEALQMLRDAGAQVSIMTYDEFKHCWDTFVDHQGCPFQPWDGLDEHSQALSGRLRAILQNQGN
# A3G deaminase – APOBEC3G (human) deaminase inhibition | AID 493012 | Q9HC16 | hit rate 0.28% among 330,000 | inhibition, % at 20 µM | recombinant A3G, ssDNA deamination FAM/TAMRA fluorescence;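 active means inhibition of at least 40% at 20 µM, with no more than 30% in the related APOBEC3A deaminase screen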;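 further: plate controls were DMSO wells with A3G for no effect and wells lacking A3G enzyme for full effect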
# Target sequence (Q9HC16 whole entry, looked up): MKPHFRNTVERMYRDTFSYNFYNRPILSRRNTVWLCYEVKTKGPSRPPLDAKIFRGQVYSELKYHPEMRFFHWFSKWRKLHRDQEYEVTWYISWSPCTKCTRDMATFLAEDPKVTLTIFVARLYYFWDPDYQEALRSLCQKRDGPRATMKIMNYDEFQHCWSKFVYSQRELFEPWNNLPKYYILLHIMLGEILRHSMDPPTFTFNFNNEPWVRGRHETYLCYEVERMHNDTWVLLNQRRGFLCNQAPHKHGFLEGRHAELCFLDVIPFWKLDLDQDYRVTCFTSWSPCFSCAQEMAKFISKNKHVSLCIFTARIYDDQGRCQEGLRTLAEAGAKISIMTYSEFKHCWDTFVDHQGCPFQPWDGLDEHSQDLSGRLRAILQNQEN
# * marks the source's active call; other numbers are inactive results; . = not tested or not shown.
SMILES,PfGluPho inh,TAG inh,NadD inh,Cardio protect,APOBEC3A inh,A3G deaminase
O=C1CC(c2ccc(O)c(O)c2)Oc2cc(O)cc(O)c21 (stereo not drawn),-31,.,-4,18,-1,-7
COc1ccc2[nH]c3c(c2c1)CCN1C(=O)C(CC(=O)NCCc2ccccn2)C[C@H](C(=O)N2CCOCC2)[C@@]31CCC1CCCC1 (stereo partly drawn),9,20,-5,-4,1,-1
COc1ccc(C(=O)c2coc3ccc(OC(C)=O)cc23)cc1,11,.,-26,-10,0,-2
COc1c(C)cc(Br)cc1C(=O)Nc1cccc(-c2nc3ncccc3o2)c1,-2,11,-6,115*,-3,-8
CCOc1cc(CNc2ccc(O)cc2)ccc1OCc1ccc(Cl)cc1Cl,88*,-19,0,-14,-2,9
Cc1ccc(-c2c(C)cc3oc(=O)cc(-c4ccccc4)c3c2C)cc1,0,-2,4,-14,1,2
CNc1nc(=S)[nH]c2ccccc12,10,-10,-3,-1,-1,-3
CCOc1ccc2nc(N=NC3=C(O)CC(C)(C)CC3=O)sc2c1,8,6,4,51*,2,-1
O=C1OCC2=C1C(c1ccc(F)cc1)c1cc3c(cc1N2)OCO3 (stereo not drawn),-8,-9,-4,-6,.,.
Cc1nnc2ccc(-c3cccc(NC(=O)c4ccc(Cl)nc4)c3)nn12,17,29,-8,63*,2,-3
O=C(CCc1nc2ccccc2c(=O)[nH]1)OCCOc1ccc(Cl)cc1,15,-3,-2,66*,1,-5
OC1CCCC1NCc1ccnc2cc(Cl)ccc12 (stereo not drawn),19,-17,-3,-8,.,.
COc1ccc2nc(NN=C(C)c3ccccn3)cc(C)c2c1,12,67*,-2,-8,.,.
CN(Cc1cc(Cl)cc(Cl)c1)CC(C(=O)c1ccccc1)c1ccccc1 (stereo not drawn),19,-4,2,-12,.,.
CCCN1C(=O)/C(=C2\SC(N3CCCCC3)=NC2=O)c2ccccc21,35,51*,10,-28,2,-1
O=C(/C=C/c1ccco1)N1CCN(S(=O)(=O)c2cccs2)CC1,46,-6,0,8,15,2
O=C(CCCOc1ccc(Cl)cc1Cl)N/N=C/c1ccccc1O,34,.,-1,36,4,2
CCOC(=O)CS(=O)(=O)c1nc(-c2ccccc2)cc(C(F)(F)F)n1,9,21,-5,-34,5,-5
COc1cccc(Nc2nc3ccccc3n3cnnc23)c1,22,16,-4,86*,2,5
O=C1N/C(=N/NC(=O)c2cccc3ccccc23)S/C1=C\c1ccccc1OCc1ccccc1,-44,-3,82*,45,.,.
O=C1CCN(Cc2ccccc2)C=C1c1cccc(O)c1,1,0,1,0,-2,-7
COc1ccc(OC)c(NC(=O)CN(Cc2ccccc2)S(C)(=O)=O)c1,12,1,-3,3,7,-3
COc1cccc(C2c3cc4c(cc3OC(C)(N3CCCC3)C2C)OCO4)c1O (stereo not drawn),17,19,-1,4,.,.
Cc1ccc(N=C2NC(=O)/C(=C/c3cn(C)c4ccccc34)S2)cc1C,9,6,34*,-4,.,.
COC1=C(c2ccccc2)C(=O)c2ccccc2C1=O,24,-6,6,-17,-2,-4
SMILES,PfGluPho inh,TAG inh,NadD inh,Cardio protect,APOBEC3A inh,A3G deaminase
COc1ccc(-n2c(C)cc(-c3csc(NC(=O)c4ccc(S(=O)(=O)N(C)C)cc4)n3)c2C)cc1,7,.,34*,3,6,1
Nc1nonc1-n1nnc(C(=O)N/N=C/c2cc(Br)ccc2O)c1CNc1ccccc1,21,.,53*,46,-4,-7
CCCCCc1cc(=O)oc2c(C(CCN3CCCCC3)c3ccc(OC)cc3)c(OC)cc(OC)c12 (stereo not drawn),19,111*,4,-34,0,-8
COc1ccc2c(CC(=O)N3CCN(S(=O)(=O)c4ccc(F)cc4)CC3)coc2c1,-2,6,2,2,7,1
COc1cc(SC)ccc1C(=O)N1CCN(c2ccccc2OC)CC1,-1,18,6,6,2,-5
O=C(NCCCn1ccnc1)c1cc(Cl)cc(Cl)c1,10,.,-4,2,-3,-10
N/C(=N\NC(=O)c1sccc1OCc1ccc(Cl)cc1Cl)c1ccccn1,5,.,2,55*,-3,-10
